# Source: PubChem BioAssay
# Pf growth 96h: Primary qHTS for delayed death inhibitors of the malarial parasite plastid, 96 hour incubation | P. falciparum luciferase reporter growth, 96 h | Potency, µM (top dose mostly 28.7 µM), for inactives: top-dose activity change, negative = inhibition, hits mostly inhibitors | 6.9% of 320,000 active | AID 504834, 2011
#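 Erythrocytes infected with luciferase-expressing P. falciparum were dispensed at 2% hematocrit and 0.05% parasitemia (final), then incubated with compounds 96 hours at 37 C in 5% CO2. Luminescence after detection reagent addition reported growth.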
# AMA1-RON2 inh: qHTS for Inhibitors of AMA1-RON; Towards Development of Antimalarial Drug Lead: Primary Screen | Plasmodium falciparum AMA1 (3D7) - RON2 peptide interaction | AlphaScreen AMA1-biotinylated RON2 peptide binding | Potency, µM (series often up to 58.2 µM), for inactives: top-dose activity change, negative = inhibition, most hits filed as inhibitors | 0.2% of 360,000 active;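 further: 0% = vehicle wells and -100% = peptide control; nearly all actives have a fitted effect of over 45% in size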
#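 AMA1 (3D7) with his tag at 25 nM final met compounds first, then biotinylated RON2 peptide at 25 nM; detection used donor plus acceptor beads, 10 µg/mL apiece, read by AlphaScreen after 30 min at room temperature.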
# Vaccinia mCherry: qHTS for Stage-Specific Inhibitors of Vaccinia Orthopoxvirus: mCherry Reporter Primary qHTS. AID 720579, 2013. 0.63% of 310,000 active. Vaccinia virus mCherry reporter infection, fluorescence. Potency, µM (doses to about 36.5 µM), for the others: at the top dose activity change, negative = inhibition, most hits filed as inhibitors; calls by dose curve; tested in A549 cells; further: nearly all actives have a fitted effect of over 35% in size
# Vaccinia Venus: qHTS for Stage-Specific Inhibitors of Vaccinia Orthopoxvirus: Venus Reporter Primary qHTS | Vaccinia virus Venus reporter expression, fluorescence | AID 720580, 2013 | 0.46% of 330,000 active | Potency, µM (highest dose often 36.5 µM), without a hit: at the highest dose activity change, negative = inhibition, most hits filed as inhibitors; calls by dose curve; tested in A549 cells; further: nearly all actives have a fitted effect of over 30% in size
# Pf growth 48h: Primary qHTS for delayed death inhibitors of the malarial parasite plastid, 48 hour incubation. Potency, µM (highest dose often 28.7 µM), for the others: at the top dose activity change, negative = inhibition, actives largely listed as inhibitors. P. falciparum luciferase growth in erythrocytes, 48 h. 5.9% of 310,000 active
#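 A one-generation exposure of luciferase-tagged malaria parasites in RPMI 1640/Albumax erythrocyte culture, 37 C and 5% CO2. Inhibition is inferred from decreased luminescence after adding detection reagent.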
# Numbers without * were called inactive; i = inactive; u = inconclusive; x = no result given; [ ] = another dose, or the depositor's remark. Shown are actives, neighbours in structure and some others; about 8.7% of the full set was active somewhere. Unless noted, the call rests on the fitted dose curve; in most records, active means well fitted curve in the direction sought with a large enough effect; inconclusive means small, poorly fitted or top-dose-only effect, or another doubt; inactive means no such curve, though single readings can be large; an effect the other way counts as inactive or inconclusive. Unless noted, on the % scale 0 is the no-effect control and ±100 the full control effect; potency means the concentration at half of the fitted maximal effect.
SMILES,Pf growth 96h,AMA1-RON2 inh,Vaccinia mCherry,Vaccinia Venus,Pf growth 48h
CC(C)n1ncc2c(C(=O)NCCc3ccc(F)cc3)cc(C3CC3)nc21,u,14%,-13%,-24%,9.3µM*
CCc1ccccc1NC(=O)CN1C(=O)COc2ccc(S(=O)(=O)N3CCCCCC3)cc21,x,x,-20%,-14%,x
O=C(CCNC(=O)c1ccc(Cl)cc1)NCC(c1ccco1)N1CCCCC1 (stereo unspecified),4.7µM*,10%,-18%,-1%,u
CCOC(=O)c1cnc2nc(NCc3cccc(Br)c3)[nH]n2c1=O,x,x,-20%,-5%,x
CC[C@H](C)Cc1cn([C@@H](CCCCN)C(=O)NCCCCCCCCCCC(=O)N2CCNCC2)nn1,u,-3%,i,0%,12µM*
COc1ccc(N2C(N)=C(C#N)C(c3ccsc3)C3=C2CCCC3=O)c(OC)c1 (stereo unspecified),3.7µM*,86%,-28%,-20%,u
O=[N+]([O-])c1ccc(NC(=S)NCc2ccncc2)cc1,u,-13%,-19%,-3%,8%
COCCN1C=C2C(=O)C(C)(OC(=O)C3CCCC3)C(=O)C(c3ccccc3)=C2C=C1CCCC(=O)OC (stereo unspecified),u,-1%,-14%,-11%,36%
COc1ccc(C(=O)NCC2Cc3cc(C)cc(-c4nc5ccccc5s4)c3O2)c(OC)c1OC (stereo unspecified),x,x,i,-10%,x
C(=N\Nc1nc2ccccc2[nH]1)/c1ccc2ncccc2c1,u,37%,1.6µM*,0.89µM*,0.15µM*
COc1ccc2c(c1)c1c(c(=O)n(-c3cccc(Cl)c3)c(=O)n1C)n2C,x,x,-6%,0%,x
COc1ccc(OC)c(S(=O)(=O)ON2C(=O)c3ccccc3C2=O)c1,2.9µM*,3%,i,-9%,42%
O=C1c2ccc(-c3ccc(F)cc3OCc3ccccc3)cc2S(=O)(=O)c2cccc(C(=O)N3CCCC3)c21,u,-28%,-7%,-26%,4.7µM*
N#Cc1cc2ccccc2n2nnnc12,43%,15%,i,-10%,10%
CCNC(C)Cc1cccc(C(F)(F)F)c1 (stereo unspecified),13µM*,x,x,x,-5%
Cc1cc(C(=O)N/N=C/c2ccc([N+](=O)[O-])s2)n[nH]1,2.1µM*,23%,u,u,u
Cc1cc(Nc2ccc3c(c2)OCCO3)n2ncnc2n1,-1%[5.75 µM],1%,x,x,u
COc1ccc(C2C(C(=O)Nc3cccc(C)n3)c3ccccc3C(=O)N2C)cc1 (stereo unspecified),3.7µM*,-13%,-12%,-4%,u
COC(=O)[C@]1(C)CCC[C@@]2(C)C3CC[C@@]4(C)C[C@]3(CCC21)CC(=O)N4Cc1ccc(OC)cc1 (stereo partly specified),1.5µM*,-12%,u,-29%,1.7µM*
COc1ccc(CN(C(=O)CN2C(=O)C(C)Oc3ccccc32)C2CCCC2)c(OC)c1 (stereo unspecified),8.3µM*,-9%,x,x,4.7µM*
CCOC(=O)c1sc(NC(=O)CSc2nnnn2-c2ccccc2)c(C(=O)OCC)c1C,-12%,-7%,-10%,1%,-5%
COCCN1C(=O)c2[nH]nc(-c3ccccc3O)c2C1c1ccc(OCc2ccccc2)c(OC)c1 (stereo unspecified),x,x,-12%[7.34 µM],2%[7.34 µM],x
CCC(NC(=S)NCc1ccc(F)cc1)c1ccc(C(C)C)cc1 (stereo unspecified),u,80%,x,x,10µM*
CCc1nc2ccc(C(=O)N3CCN(c4cccc(C(F)(F)F)c4)CC3)cc2nc1CC,u,-6%,x,x,-17%
Nc1ccc2cc3ccc(N)cc3nc2c1,2.4µM*,x,x,x,3.8µM*
SMILES,Pf growth 96h,AMA1-RON2 inh,Vaccinia mCherry,Vaccinia Venus,Pf growth 48h
COc1cc(S(=O)(=O)N(Cc2cccc(OC)c2OC)CC2CCCO2)ccc1-n1cnnn1 (stereo unspecified),u,64%,x,x,u
Cc1cccc(N(CC(=O)Nc2ccccc2F)S(C)(=O)=O)c1,5.2µM*,14%,x,x,x
CCn1cc(CN2CCc3c([nH]c4ccccc34)C2c2cccc(OC)c2)c(C)n1 (stereo unspecified),u,-26%,u,-9%,12µM*
O=C(CSc1nnc(-c2cccs2)o1)Nc1cccc(S(=O)(=O)N2CCCCC2)c1,15µM*,0%,-8%,-8%,u
CCCc1nc2ccc(NC(=O)c3ccco3)cc2c(=O)n1Cc1ccc(Cl)cc1,u,0%,u,-12%,1.3µM*
COC(=O)c1cc(OC)c(OC)cc1NC(=O)CN1CCCCC1,7%,5%,x,x,-3%
